The list is not random: actives were taken first. Their share in the collection is about 2.6%.
Anthrax LT inh: blocks cellular internalization of anthrax lethal toxin. Cells, anthrax lethal toxin internalization, FRET ratio (460/530). Potency, µM (series often up to 40 µM), usual class: inhibitors. 0.67% of 70,000 active. AID 912; further: nearly all actives have a fitted effect of over 50% in size
SmPrx2 inh: Schistosoma mansoni Prx2 inhibition; AID 448; S. mansoni Prx2 activity coupled to TGR/GSH (TGR is thioredoxin glutathione reductase), NADPH fluorescence loss, qHTS; 0.07% of 65,000 active; Potency, µM
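Enzyme mix: 100 uM NADPH, 25 nM TGR, 700 uM GSH, 50 nM Prx2 in 100 mM phosphate pH 7.4, 10 mM EDTA, 0.01% Tween-20. 15 min RT with compound; NADPH/GSH added, H2O2 starts reaction; NADPH fluorescence read 8 min.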
AmpC nodet inh: AmpC beta-lactamase inhibition, detergent-free assay. AID 585. P00811. AmpC nitrocefin hydrolysis, absorbance 480 nm, no detergent. 1.8% of 71,000 active. Potency, µM (top dose mostly 28.7 µM)
Target sequence (P00811 whole entry, looked up): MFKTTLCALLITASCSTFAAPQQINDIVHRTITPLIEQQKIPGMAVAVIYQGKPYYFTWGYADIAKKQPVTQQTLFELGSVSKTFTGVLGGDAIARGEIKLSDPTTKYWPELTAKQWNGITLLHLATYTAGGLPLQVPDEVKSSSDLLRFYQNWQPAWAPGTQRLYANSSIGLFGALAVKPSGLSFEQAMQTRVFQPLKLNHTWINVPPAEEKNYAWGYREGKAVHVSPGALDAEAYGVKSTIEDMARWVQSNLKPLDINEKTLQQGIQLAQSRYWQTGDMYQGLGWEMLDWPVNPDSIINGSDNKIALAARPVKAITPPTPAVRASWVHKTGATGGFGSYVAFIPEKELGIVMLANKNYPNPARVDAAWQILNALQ
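Enzyme, pH 7.0 phosphate. Compound titrations were pre-incubated with AmpC for 15 min at room temperature before nitrocefin (stock 800 uM) addition; product formation was recorded at 480 nm every 20 s for 4 min.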
AmpC det inh: AmpC beta-lactamase inhibition, detergent assay; P00811; purified AmpC, nitrocefin hydrolysis with detergent; Potency, µM (titrated, usually from 28.7 µM); 0.09% of 71,000 active; active means well fitted curve in the direction sought with a large enough effect; inconclusive means small, poorly fitted or top-dose-only effect
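E. coli AmpC (5.3 nM) in 20 mM phosphate pH 7.0 with 0.01% Triton X-100, preincubated 15 min RT with compound; nitrocefin (2 uL of 800 uM stock) hydrolysis followed by 480 nm absorbance every 20 s over 4 min.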
A number is an active result; i = inactive; ? = inconclusive; nt = not tested or not shown; ! = not active in a repeat; [ ] = another dose, or the depositor's remark. Unless noted, the call rests on the fitted dose curve.

SMILES | Anthrax LT inh | SmPrx2 inh | AmpC nodet inh | AmpC det inh
CO/N=C\[C@@H](OC)[C@H](C)/C=C\CC(=O)OC | i[8 µM] | nt | nt | nt
O=C(NCc1cccs1)c1cc2c(s1)-c1ccccc1OC2 | ? | i | 16µM | i
Cc1cccc(CN2CCC(CNC(=O)C3CCCN(S(=O)(=O)c4cnc[nH]4)C3)CC2)c1 (centres undefined) | i | i | 3.2µM[single pt active] | i
CS(=O)(=O)N1CCC2(CC1)CN(C(=O)Nc1ccccc1)C2 | i | i | i | i
CC(C)C[C@H](N)c1nnc(S(=O)(=O)Cc2ccc(F)cc2)o1 | ? | i | 2.5µM | 2.5µM
C=CS(=O)(=O)c1ccc(Oc2ccc(S(=O)(=O)C=C)cc2)cc1 | 4µM | ? | i | i
Cn1c(C(=O)NCCCN2CCCCCC2)cc2c(=O)n(C)c3ccccc3c21 | 4µM | nt | i | i
Cc1c(C(=O)c2ccc3ccccc3c2)c2cccc3c2n1[C@H](CN1CCOCC1)CO3 | 2µM | i | i | i
O=C(Nc1nc(-c2ccc(Cl)s2)cs1)c1cccs1 | ? | i | ? | i
CCOC(=O)c1cccc(NC(=O)CN2C(=O)C3C4C=CC(C4)C3C2=O)c1 (centres undefined) | i | i | i | i
COc1ccc(OC)c(CCNC(=O)CC2Oc3ccccc3NC2=O)c1 (centres undefined) | i | i | i | i
COc1cc2c(cc1OC)-c1c(OC)c(OC)c(CO)c3c1[C@H](C2)N(C)CC3 | i | i | i | i
COc1cccc(C(c2nnnn2CCc2ccccc2)N2CCN(c3ccccc3)CC2)c1OC (centres undefined) | ? | i | i | i
Cc1ccc(NC(=O)NCCN2C(=O)C3C4C=CC(C4)C3C2=O)cc1 (centres undefined) | i | i | 4µM[single pt active] | i
CCN1CCN(c2cc(C)c3cc(NC(=O)c4cncc(Br)c4)ccc3n2)CC1 | 25µM | i | i | i
C#CCCCO/N=C1/C[C@@H](O)[C@@H](O)[C@@H]2[C@@H]3C(=O)N([C@@H](C)c4ccccc4)C(=O)[C@H]3CC[C@@H]12 | i[8 µM] | nt | nt | nt
CN1c2cc3c(cc2N=C(c2ccc(C(=O)O)cc2)c2ccccc21)C(C)(C)CCC3(C)C | 10µM | nt | nt | nt
O=c1c2ccccc2nc(SCc2nnc(-c3ccccc3Br)o2)n1-c1ccccc1 | i | i | 20µM | i
N#Cc1nc(-c2ccccc2F)oc1NCCN1CCOCC1 | i | i | 4µM[single pt active] | i
CN1CCN(CCNC(=O)c2cc3c(=O)n(C)c4ccccc4c3n2C)CC1 | ? | i | 4µM[single pt active] | i
CCOC(=O)N1CCC(NC(=O)c2ccc3c(c2)N(C)CCS3)CC1 | ? | i | i | i
CCC1CCCCN1CCCNC(=O)CC1Oc2ccccc2NC1=O (centres undefined) | i | i | 4µM[single pt active] | i
COC(=O)c1ccc(-c2nc(-c3cccs3)no2)cc1 | i | i | 4µM[single pt active] | i
O=C(O)c1cc(=O)[nH]c(SCc2ccccc2)n1 | i[8 µM] | i | i[5.75 µM] | i[5.75 µM]
Clc1cc(Cl)c(-c2cc(Cl)c(Cl)cc2Cl)cc1Cl | 3.2µM | nt | i | i
SMILES | Anthrax LT inh | SmPrx2 inh | AmpC nodet inh | AmpC det inh
O=C(CC1Oc2ccccc2NC1=O)NC1CC1 (centres undefined) | i | i | i | i
Nc1nc(SCCc2ccccc2)c2[nH]cnc2n1 | ? | i | i[5.75 µM] | i[5.75 µM]
COc1ccc(-c2nc(CS(=O)CC(=O)NCc3ccco3)c(C)o2)cc1OC (centres undefined) | i | i | 4µM[single pt active] | i
CN(C)c1ccc(-c2cncnc2NCc2cccnc2)cc1 | i | i | i | i
O=C(CCc1ccc(S(=O)(=O)N2CCCCC2)cc1)c1nnc(-c2ccccc2)o1 | i | i | 20µM[single pt active] | i
COc1ccc(CCNC(=O)C2(C)CCC(=O)N2CCC(C)C)cc1OC (centres undefined) | i | i | 4µM[single pt active] | i
c1ccc2c[n+](CCCC[n+]3ccc4ccccc4c3)ccc2c1 | i[8 µM] | i | i[5.75 µM] | i[5.75 µM]
OCC1OC(c2ccc3c(c2)OCO3)C=CC1Oc1cc(Cl)cc(Cl)c1 (centres undefined) | i[8 µM] | nt | nt | nt
O=C(Nc1cnc2ccccc2c1)c1cccnc1 | i | i | 4µM[single pt active] | i
Cc1cccc(NC(=O)NCCN2C(=O)C3C4C=CC(C4)C3C2=O)c1 (centres undefined) | i | i | 4µM[single pt active] | i
C[C@@H](c1ccccc1)N1C(=O)[C@H]2[C@H]3[C@H](O)[C@H](O)C/C(=N/OCc4ccccc4)[C@H]3CC[C@@H]2C1=O | i[8 µM] | nt | nt | nt
COC(=O)[C@H](C)NC(=O)C/C=C\[C@@H](C)[C@@H](CO)OC | i[1.6 µM] | nt | nt | nt
COc1cccc(-c2nn(C)c3sc(C(=O)N4CCN(c5ccccn5)CC4)cc23)c1 | 10µM | i | i | i
Cc1ccc(C2CC(c3ccccc3C)n3nc(N)nc3N2)cc1 (centres undefined) | i | i | 4µM[single pt active] | i
COc1cccc(-c2ccc3ncnc(NCCc4c[nH]c5ccc(OC)cc45)c3c2)c1 | ? | i | i | i
O=c1[nH]c2c(s1)C(c1ccccc1)C1C3CCC(C3)C1S2 (centres undefined) | ? | i | 1.6µM | i
COc1ccc(C(=O)Oc2ccc3c(c2)OCO3)cc1OC | 7.94µM | nt | i | i
CN1CCN(c2ncc3nc(CCc4ccccc4)c(=O)n(C)c3n2)CC1 | ? | i | i | i
O=C(Nc1ccc(C(=O)Nc2ccc(C(=O)Nc3ccc(S(=O)(=O)O)c4cc(S(=O)(=O)O)cc(S(=O)(=O)O)c34)cc2)cc1)Nc1ccc(C(=O)Nc2ccc(C(=O)Nc3ccc(S(=O)(=O)O)c4cc(S(=O)(=O)O)cc(S(=O)(=O)O)c34)cc2)cc1 | ? | i | i | i
Cc1cc(O)c(C(C)(C)C)cc1Sc1cc(C(C)(C)C)c(O)cc1C | ? | nt | 13µM | i
COc1ccccc1C(c1nnnn1CCc1ccccc1)N1CCN(c2ccccc2)CC1 (centres undefined) | 7.9µM | i | i | i
O=C(Nc1ccc(N2C(=O)C3C4C=CC(C4)C3C2=O)cc1)Nc1nncs1 (centres undefined) | i | i | 4µM[single pt active] | i
Cc1ccc(NC(=O)CSC(N)=O)cc1Cl | i | i | 13µM | i
CC(=O)N1CCC2(CCCN(c3ccncc3)C2)CC1 | i | i | i | i
CCCCNc1nc(C)nc2c1nc(-c1ccccc1)n2CCCN(C)C | i | nt | i | i
SMILES | Anthrax LT inh | SmPrx2 inh | AmpC nodet inh | AmpC det inh
Cc1ccc(NC(=O)NCCCN2CCOCC2)cc1 | i | i | i | i
Cc1cc(-c2ccc(N=Nc3cc(S(=O)(=O)O)c4ccccc4c3N)c(C)c2)ccc1N=Nc1cc(S(=O)(=O)O)c2ccccc2c1N | ? | nt | 5µM | 13µM
CC(=O)O[C@H]1C2=CO[C@H](C)[C@H]3[C@H]4C5=C([C@H](O)[C@H]6O[C@@H]6C5=O)[C@H](O[C@H]4C)[C@@]23C(=O)[C@H]2O[C@@H]21 | i[8 µM] | nt | nt | nt
CN(C)Cc1ccccc1-c1cc(-n2ccnc2)ncn1 | i | i | i | i
O=C(CCN1C(=O)C2C3C=CC(C3)C2C1=O)NCC1CCCO1 (centres undefined) | i | i | i | i
CCOC(=O)N1CCc2c(sc(NC(=O)c3ccc(Cl)s3)c2C(N)=O)C1 | 5µM | i | i | i
COc1cc(NC2c3ccccc3C(=O)N2c2ccc(C)cn2)cc(OC)c1OC (centres undefined) | i | i | i | i
CCOC(=O)CN1C(=O)C(=O)c2cccc(C)c21 | i | i | 3.98µM[single pt active] | i
COc1ccc(OC)c(C2CC(=O)N3CN(c4ccccc4F)CSC3=C2C#N)c1 (centres undefined) | i | i | 4µM[single pt active] | i
COc1cc(Cc2cnc(N)nc2N)cc(OC)c1OC | ? | i | 6.3µM! | i
